Methyltransferases = Primary Screen for Target Class Profiling of Small Molecule Inhibitors of Methyltransferases. 25,000 tested, 3.9% active. calls only at 40 µM. AID 1745853, 2022. purified enzyme, MTase-Glo SAH luminescence; stronger effect = lower value; call rule not given here
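Each enzyme was assayed with SAM and its substrate. SAH formation detected by MTase-Glo luminescence; single-point 40 uM screen[…].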
MTase-Glo ctr = counter-screen for methyltransferase inhibitors: coupling enzymes without methyltransferase. 180 tested, 6% active. MTase-Glo coupled enzymes, SAH conversion luminescence, no MTase. Potency, µM (top dose mostly 57.3 µM), inactives show at the top dose activity change, negative = inhibition, actives largely listed as inhibitors. shares compounds with Methyltransferases; active = well fitted inhibition curve with a large enough effect; inconclusive = small, poorly fitted or top-dose-only effect; note: potency is the fitted concentration of half-maximal effect
The depositor's hits bear a star; i = inactive; ? = inconclusive; + = active, no number; [ ] = dose if it differs, or a comment. The entries come from a sample that favours hits as a whole. % is set by controls: 0 for no effect and ±100 for the full control effect.

SMILES	Methyltransferases	others
COCCNC(=O)c1cc(N2CCOCC2)cc2c1OCCN2C	i
Cc1ccccc1NC(=O)CSc1nnc2n(CCc3ccccc3)c(=O)c3ccccc3n12	i
CCCn1c(=O)c2ccc(C(=O)NC3CCCC3)cc2n2c(=O)n(CC(=O)Nc3ccccc3)nc12	i
O=C(NCc1ccccn1)C1CCN(c2cc(C3CC(O)C3)ncn2)CC1 (stereo not drawn)	i
CC(C)Oc1ccc(CN2C(=O)c3cc4occc4n3CC2(C)C(=O)NC2CCCCCC2)cc1 (stereo not drawn)	i
CC(C)CCn1c(=O)c2ccc(C(=O)NCC(C)C)cc2n2c(=O)n(Cc3c(F)cccc3Cl)nc12	i
Cn1cc(-c2ccc3c(n2)CN(Cc2ccc(F)cc2)C(=O)CO3)cn1	i
N#Cc1ccc(CN2CCC3(CC(c4cccc(C(F)(F)F)c4)=NO3)C2)cc1 (stereo not drawn)	i
O=C1OCCC1CCC(=O)N1CCc2c(nc(-c3ccccc3)[nH]c2=O)C1 (stereo not drawn)	i
Cn1c(=O)c2ccc(C(=O)NC3CCCCC3)cc2n2c(=O)n(CC(=O)Nc3cccc(F)c3)nc12	i
CCn1c(=O)n(CC)c2cc(S(=O)(=O)Nc3ccc(Br)c(C)c3)ccc21	i
Cc1ccc(Cn2c(=O)c3ccc(C(=O)NCC(C)C)cc3n3c(=O)n(CC(=O)NC(C)C)nc23)cc1	i
O=C(CCc1nnc2n(Cc3ccccc3)c(=O)c3ccccc3n12)N1CCC(Cc2ccccc2)CC1	i
COc1ccc(C(=O)Cn2nc3n(CCc4ccccc4)c(=O)c4ccccc4n3c2=O)cc1	i
CCOc1ccccc1C(=O)NC1CCN(c2cc(C)cc(C)c2)C1=O (stereo not drawn)	i
COC(=O)Cn1c(=O)oc2cc(S(=O)(=O)NCCN3CCC(C)CC3)ccc21	i
Cn1ncc2c(N3CCN(S(N)(=O)=O)CC3)nc(C3CCCC3)nc21	+	MTase-Glo ctr=?
Cc1ccc(NC(=O)N2CCn3cccc3C2C)cc1 (stereo not drawn)	i
CN1CCN(c2ncnc3c2CN(C2CCCCC2)C(=O)CN3C)CC1	i
O=C(Nc1ccc2c(N3CCCCC3)ncnc2c1)c1ccccc1C(F)(F)F	+	MTase-Glo ctr=1.71µM*
COc1ccc(O)c(CN2CCCC(Nc3ccc(F)cc3)C2)c1 (stereo not drawn)	i
O=C(c1cc(-c2ccccc2)n[nH]1)N1CCc2c(nc(-c3ccccc3)[nH]c2=O)C1	+	MTase-Glo ctr=3.9%
CC(C)CNC(=O)c1ccc2c(=O)n(CC(C)C)c3nnc(SCC(=O)NC(C)(C)C)n3c2c1	i
COc1cccc(CN2CCCC3(CNc4ccccc4[S+](=O)([O-])N3)C2)c1 (stereo not drawn)	+	MTase-Glo ctr=-4.8%
CC(C)Cn1c(=O)c2cc(F)ccc2n2c(SCc3cccc(Cl)c3)nnc12	i
SMILES	Methyltransferases	others
Cn1c(=O)c2ccc(C(=O)NC3CCCC3)cc2n2c(=O)n(CC(=O)Nc3cccc(Cl)c3)nc12	i
Cc1ccc(Cn2nc3n(CCCOC(C)C)c(=O)c4ccccc4n3c2=O)cc1	i
CC(C)NC(=O)NC1CC2(CCN(C(=O)Cc3ccc(O)cc3)CC2)c2ccccc21 (stereo not drawn)	i
CC1(C(=O)NC2CCCCCCC2)Cn2c(cc3occc32)C(=O)N1C1CCCC1 (stereo not drawn)	i
COc1ccc(OC)c(CNS(=O)(=O)c2ccc3c(c2)n(C)c(=O)n3C)c1	i
c1ccc(CNc2cc(-c3cc(N4CCCCC4)ncn3)c3cc[nH]c3n2)nc1	+	MTase-Glo ctr=-8.6%
COc1ccc(Cl)cc1NC(=O)Cn1nc2n(CCC(C)C)c(=O)c3ccccc3n2c1=O	i
CCCn1ncc(CN2CCCC23CCN(c2ncccn2)CC3)c1C	i
N#Cc1ccc(CN2CCC3(CNc4ccccc4[S+](=O)([O-])N3)C2)cc1 (stereo not drawn)	i
O=C(Nc1ccc2c(N3CCOCC3)ncnc2c1)c1cccc(Cl)c1	+	MTase-Glo ctr=-1.5%
CC1CCCN1C(=O)c1cc(-c2ccc(C(F)(F)F)cc2)nc2c1cnn2C (stereo not drawn)	i
CCCN(C)C(=O)CCc1ccnc(N2CCOCC2)c1	i
CC(C)CCn1c(=O)c2ccc(C(=O)NC(C)C)cc2n2c(=O)n(CC(=O)NCc3ccccc3)nc12	i
O=C(c1ccc(C(F)(F)F)cc1)N1CCCC(C(=O)N2CCC(c3nc4ccncc4[nH]3)CC2)C1 (stereo not drawn)	+	MTase-Glo ctr=1.6%
O=C(CCC1CCCN(S(=O)(=O)c2ccccc2)C1)NCCCN1CCCC1=O (stereo not drawn)	i
COc1ccc(OC)c2c1cc1n2CC(C)(C(=O)NC2CCCCC2)N(Cc2ccco2)C1=O (stereo not drawn)	i
Cc1ccc(Nc2ccn3c(=O)n(CC(=O)Nc4ccc(F)cc4C)nc3n2)cc1	i
COc1cc(OC)cc(C(=O)NCC2CCCN(Cc3cc4ccccc4o3)C2)c1 (stereo not drawn)	i
O=C(NC1CCN(CC(F)(F)F)CC1)c1ccc(-c2cccc(F)c2)nc1	i
CC1CCN(S(=O)(=O)c2ccc3c(ccn3CCC(=O)N3CCc4ccccc43)c2)CC1	i
FC(F)(F)c1cccc(-c2nccn3c(C4CN(Cc5ccc6cn[nH]c6c5)C4)ncc23)c1	+	MTase-Glo ctr=-6.3%
CC(C)CCn1c(=O)c2ccc(C(=O)NCC(C)C)cc2n2c(=O)n(Cc3ccccc3)nc12	i
CCC(C)NC(=O)c1ccc2c(=O)n(C(C)C)c3nn(Cc4ccc(N5CCCC5=O)cc4)c(=O)n3c2c1 (stereo not drawn)	i
CN(C)CC1(O)CCC2(CCN(C(=O)c3cccn3C)CC2)CC1	+	MTase-Glo ctr=5.41µM*
CCNc1ncnc2sc3c(c12)CCN(C(=O)COC)C3	i
SMILES	Methyltransferases	others
COCCN1C(=O)c2cc(-c3ccccc3)nn2CC1(C)C(=O)NCc1ccccc1 (stereo not drawn)	i
O=C1CN(Cc2ccc(Cl)cc2)S(=O)(=O)c2ccccc2N1Cc1ccccc1F	i
COc1ccc(CNC(=O)c2cc3n(n2)CC(C)(C(=O)NCc2ccc(F)cc2)N(C)C3=O)cc1 (stereo not drawn)	i
CC(C)c1nccn1CCCNC(=O)c1ccc(-c2cccc(F)c2)nc1	+	MTase-Glo ctr=2.2%
COc1cccc(CN2CC(Oc3ccccc3C(=O)NC3CC3)C2)c1	i
CCC(C)NC(=O)c1ccc2c(=O)n(C)c3nnc(SCc4ccccc4C)n3c2c1 (stereo not drawn)	i
O=C(Nc1ccc(S(=O)(=O)C(F)(F)F)cc1)C1=CCN(c2ncccc2C(F)(F)F)CC1	i
O=[S+]1([O-])NC2(CCN(Cc3ccc(F)cc3)CC2)CNc2ccccc21	i
CCCn1c(=O)c2ccc(C(=O)NC(C)C)cc2n2c(=O)n(CC(=O)Nc3ccccc3F)nc12	i
CCCn1c(=O)c2ccccc2n2c(=O)n(Cc3c(F)cccc3Cl)nc12	i
COc1cccc(Cn2nc3n(CCC(C)C)c(=O)c4ccc(C(=O)NC(C)C)cc4n3c2=O)c1	i
COc1ccccc1CNC(=O)C1c2c(n(C)c3ccccc23)SCC(=O)N1c1ccc2c(c1)OCO2 (stereo not drawn)	i
CCCN1C(=O)c2c(C(=O)Nc3ccc(CC)cc3)ncn2CC1(C)C(=O)NCc1ccccc1 (stereo not drawn)	i
COc1ccc(NC(=O)CCc2ccnc(N3CCCC3)c2)c(OC)c1	+	MTase-Glo ctr=-0.5%

Screening results as filed in PubChem.
